{"source": "PubChem BioAssay (Tox21)", "note": "Values joined by “and” are separate entries in the source; they are usually repeats but may differ in a detail not shown here. Equal values may be shown once. Values without a mark were called inactive. Active and inactive are the calls of the source. Calls come from the whole dose curve; as a rule, active = well fitted curve in the direction sought with a large enough effect in the repeat runs; inconclusive = weak or mixed curves; inactive = flat fitted curve, though single readings scatter. % is set by controls: 0 for no effect and ±100 for the full control effect.", "data": [{"assay": "qHTS assay to test for compound auto fluorescence at 590 nm (red) in HEK293 cells (AID 720679)", "conditions": "red autofluorescence 540/590 nm; series mostly up to 91.3 µM; fluorescence, % of fluorescent control: at the top concentration", "text": "National Center for Advancing Translational Sciences [NCATS]\nNIH Chemical Genomics Center [NCGC]\nU.S. Environmental Protection Agency [EPA]\nNational Institutes of Environmental Health Sciences [NIEHS]\nNational Toxicology Program [NTP]\nU.S. Food and Drug Administration [FDA]\nCompound auto fluorescence often interferes with screening of the compound library against various biological targets and signaling pathways. Some of these compounds may have fluorophoric properties. Such properties may interfere with the assay outputs resulting in false positives and/or negatives. To decrease such complications and ensure the compound activities are relevant in terms of biological response, the Tox21 10K compound library was screened for auto fluorescence.\nFrom the fluorophores used as reporter signals in our screening assays, the auto fluorescence equivalencies of compounds against three fluorophores have been evaluated: Triamterene, Fluorescein and Rose Bengal sodium for blue, green and red fluorescence, respectively. The fluorescence intensities were measured using Excitation/Emission wavelengths at 405/460nm, 485/535nm and 540/590nm for blue, green and red labels, respectively. This assay includes the red fluorescence data.\nTox21 Assay Protocol Summary:\n2,000 HEK293 cells in 5 uL of culture medium containing 10% dialyzed FBS per well were dispensed into black wall/clear bottom 1536-well plates using a Multidrop Combi Dispenser (Thermo Scientific). The assay plates were incubated for 4-5 hr at 37C to allow cell attachment to the well bottom, followed by the transfer of 23 nL compound or DMSO vehicle by a pintool work station (Kalypsys, San Diego, CA). After the assay plates were incubated overnight at 37C and 5% CO2, fluorescence intensities in the assay plates were measured by an Envision (PerkinElmer, Shelton, CT) plate reader using three labels for measuring blue, green and red fluorescence at […] 460, 535 and 590nm respectively.", "values": [{"smiles": "CC(=O)O[C@H]1C[C@@H]2CC[C@@H]3[C@H](CC[C@@]4(C)[C@H]3C[C@H]([N+]3(C)CCCCC3)[C@@H]4OC(C)=O)[C@@]2(C)C[C@@H]1N1CCCCC1", "fluorescence, % of fluorescent control": "0.266% [at 46 µM]"}, {"smiles": "CCCCCCCC/C=C\\CCCCCCCC(N)=O", "fluorescence, % of fluorescent control": "-0.113%"}, {"smiles": "NC[C@H]1O[C@H](O[C@H]2[C@H](O)[C@@H](O[C@H]3O[C@H](CO)[C@@H](O)[C@H](N)[C@H]3O)[C@H](N)C[C@@H]2N)[C@H](O)[C@@H](O)[C@@H]1O", "fluorescence, % of fluorescent control": "0.0121% [at 18.6 µM] and -0.0907% [at 3.72 µM]"}, {"smiles": "Cc1cc(CC(=O)O)c(C)n1-c1ccc(Cl)cc1", "fluorescence, % of fluorescent control": "0.126% [at 46 µM]"}, {"smiles": "CC(C)NCC(O)COc1ccc(CC(N)=O)cc1", "note": "(stereo not given)", "fluorescence, % of fluorescent control": "0.16%"}, {"smiles": "CCCCc1cc2ccccc2c(OCCN(C)C)n1", "fluorescence, % of fluorescent control": "-0.0036% [at 18.6 µM]"}, {"smiles": "CC(=O)[C@@]1(O)CC[C@H]2[C@@H]3C[C@H](C)C4=CC(=O)CC[C@]4(C)[C@H]3CC[C@@]21C", "fluorescence, % of fluorescent control": "0.306% [at 46 µM]"}, {"smiles": "CC(=O)/C=C/C1C(C)=CCCC1(C)C", "note": "(stereo not given)", "fluorescence, % of fluorescent control": "-0.583%"}, {"smiles": "CCCCCCCCCO", "fluorescence, % of fluorescent control": "0.286%"}, {"smiles": "CC(C)c1ccc2c(C(C)C)cc(C(C)C)c(S(=O)(=O)O)c2c1", "fluorescence, % of fluorescent control": "-0.112% [at 95.7 µM]"}, {"smiles": "CCCCOc1ccc(CC(=O)NO)cc1", "fluorescence, % of fluorescent control": "0.184% [at 18.6 µM]"}, {"smiles": "C=CC[N+]1([C@H]2C[C@H]3[C@@H]4CC[C@H]5C[C@H](OC(C)=O)[C@@H](N6CCCCC6)C[C@]5(C)[C@H]4CC[C@]3(C)[C@H]2OC(=O)CC)CCCCC1", "fluorescence, % of fluorescent control": "0.314% [at 46 µM]"}, {"smiles": "CN(C)CCCNCCCN", "fluorescence, % of fluorescent control": "-0.252%"}, {"smiles": "CCCCC(CC)(CO)CO", "fluorescence, % of fluorescent control": "-0.385%"}, {"smiles": "CC[C@H](C)[C@H](N)C(=O)O", "fluorescence, % of fluorescent control": "0.0014% [at 46 µM]"}, {"smiles": "COCCCCCCCCOCCC[Si](C)(O[Si](C)(C)C)O[Si](C)(C)C", "fluorescence, % of fluorescent control": "0.278%"}, {"smiles": "CC(O)C1CCCCC1", "note": "(stereo not given)", "fluorescence, % of fluorescent control": "-0.506%"}, {"smiles": "O=S(=O)(O)c1ccc(O)c2ncccc12", "fluorescence, % of fluorescent control": "0.0639%"}, {"smiles": "O=C1[C@H](CC[C@H](O)c2ccc(F)cc2)[C@@H](c2ccc(O)cc2)N1c1ccc(F)cc1", "fluorescence, % of fluorescent control": "-0.0116% [at 46 µM]"}, {"smiles": "CCCCCCCCCCCCC(=O)O", "fluorescence, % of fluorescent control": "-0.0932%"}, {"smiles": "CCCCCCCCCC=O", "fluorescence, % of fluorescent control": "-0.211%"}, {"smiles": "N#Cc1c(F)cccc1F", "fluorescence, % of fluorescent control": "-0.0464%"}, {"smiles": "C=C(C)C(=O)OCCOc1ccccc1", "fluorescence, % of fluorescent control": "0.0258%"}, {"smiles": "S=C(S)NCCNC(=S)S", "fluorescence, % of fluorescent control": "-0.21%"}, {"smiles": "CCCCCCCCN(C)C", "fluorescence, % of fluorescent control": "-0.0709%"}, {"smiles": "NC(N)=N/N=C/c1c(Cl)cccc1Cl", "fluorescence, % of fluorescent control": "-0.0086% [at 46 µM]"}, {"smiles": "Cc1ccc(O)c([C@H](CCN(C(C)C)C(C)C)c2ccccc2)c1", "fluorescence, % of fluorescent control": "-0.338% [at 46 µM]"}, {"smiles": "ClC(Cl)(Cl)c1ccc(C(Cl)(Cl)Cl)cc1", "fluorescence, % of fluorescent control": "-0.339%"}, {"smiles": "CCCC[C@H]1CN(CC2CCOCC2)C(=O)OC12CCN(C1(C)CCN(C(=O)c3c(C)ncnc3C)CC1)CC2", "fluorescence, % of fluorescent control": "-0.412%"}, {"smiles": "CC1(C)[C@H]2CC[C@]1(C)[C@H](O)C2", "outcome": "inactive"}, {"smiles": "CCCOc1ccc2nc(NC(=O)OC)[nH]c2c1", "fluorescence, % of fluorescent control": "-0.0194% [at 46 µM]"}, {"smiles": "CCCCCCCCCCCCCCCCCBr", "fluorescence, % of fluorescent control": "0.301% [at 18.6 µM]"}, {"smiles": "COC(Cc1ccccc1)OC", "fluorescence, % of fluorescent control": "-0.478%"}, {"smiles": "CC(=O)OC/C=C/c1ccccc1", "fluorescence, % of fluorescent control": "-0.105%"}, {"smiles": "CCN(CC)C(C)=O", "fluorescence, % of fluorescent control": "0.159% [at 95.7 µM]"}, {"smiles": "O=C(Cl)c1ccc([N+](=O)[O-])cc1", "fluorescence, % of fluorescent control": "-0.184%"}, {"smiles": "CCCCCOC(=O)c1ccc(O)cc1", "fluorescence, % of fluorescent control": "-0.0139% [at 95.7 µM]"}, {"smiles": "N[C@H]1C(O)O[C@H](CO)[C@H](O)[C@@H]1O", "note": "(stereo not given in full)", "fluorescence, % of fluorescent control": "0.21%"}, {"smiles": "CC1=CC(=O)/C(=C(/C)O)C(=O)O1", "fluorescence, % of fluorescent control": "-0.113%"}, {"smiles": "O=C=NC1CCC(CC2CCC(N=C=O)CC2)CC1", "note": "(stereo not given)", "fluorescence, % of fluorescent control": "-0.0163%"}]}]}
